Only some compounds are listed: those with a hit (about 10% of all), similar ones and a draw of the others.
HEK cytotox = cytotoxic compounds in HEK 293 cells | HEK 293 viability, ATP luminescence (CellTiter-Glo), 48-72 h | Potency, µM (top dose mostly 115 µM), for inactives: at the top dose activity change, negative = cytotoxicity, usual class: inhibitors | hit rate 6.6% among 94,000 | AID 1345083; note: nearly all actives have a fitted effect of over 60% in size
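HEK 293 cells seeded at 250 cells/well were exposed to compound for 48 or 72 hr at 37 degree Celsius. Viability taken as ATP content by CellTiter-Glo luminescence.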
GPT2 inhibitor = blocks human glutamate pyruvate transaminase 2 | Q8TD30 | hit rate 0.25% among 100,000 | Recombinant GPT2, coupled pyruvate oxidase/HRP Amplex Red fluorescence | AID 1671188 | Potency, µM (titrated, usually from 57.7 µM), inactives show at the top dose activity change, negative = inhibition, usual class: inhibitors; note: nearly all actives have a fitted effect of over 60% in size
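Fluorescence of coupled pyruvate oxidase/HRP/Amplex Red system (50uM Amplex, 30 min, dark) reports pyruvate formed by GPT2. Enzyme reaction: 10ng/uL GPT2, 2mM L-alanine, 250uM a-KG, 30 min room temperature, pH 7.5; 50uM AOA control.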
Luciferase inh = inhibitors of firefly (Photinus pyralis) luciferase. purified P. pyralis luciferase, luminescence, biochemical. hit rate 2.5% among 76,000. Potency, µM (series often up to 115 µM), hits mostly inhibitors. AID 1347043. P08659; note: nearly all actives have a fitted effect of over 65% in size
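Biochemical qHTS: compound (6-point titration) added to 10uM D-luciferin plus 10uM ATP in Tris acetate pH 7.5 buffer with Mg, Tween-20 and BSA, then purified enzyme at 10nM; light output imaged.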
3T3 cytotox = NIH 3T3 cell cytotoxicity; NIH 3T3 viability, CellTiter-Glo ATP luminescence, 48-72 h; Potency, µM (top dose mostly 96.7 µM), for the others: top-dose activity change, negative = cytotoxicity, most hits filed as inhibitors; hit rate 4.3% among 94,000; note: nearly all actives have a fitted effect of over 55% in size
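Viability of NIH 3T3 cells after 48 or 72 hr compound treatment at 37 °C was assessed by CellTiter-Glo, with luminescence imaged following a 10 min room-temperature step.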
hNpr1 antagonist = blocks ANP-stimulated signaling of human Npr1 receptor; P16066; HEK293 hNpr1 GloSensor cGMP, ANP-stimulated luminescence; Potency, µM (doses to about 46.3 µM), for inactives: at the top dose activity change, negative = inhibition, actives largely listed as inhibitors; hit rate 1.6% among 76,000; AID 1347048; calls by dose curve; note: nearly all actives have a fitted effect of over 60% in size
Target sequence (P16066 whole entry, looked up): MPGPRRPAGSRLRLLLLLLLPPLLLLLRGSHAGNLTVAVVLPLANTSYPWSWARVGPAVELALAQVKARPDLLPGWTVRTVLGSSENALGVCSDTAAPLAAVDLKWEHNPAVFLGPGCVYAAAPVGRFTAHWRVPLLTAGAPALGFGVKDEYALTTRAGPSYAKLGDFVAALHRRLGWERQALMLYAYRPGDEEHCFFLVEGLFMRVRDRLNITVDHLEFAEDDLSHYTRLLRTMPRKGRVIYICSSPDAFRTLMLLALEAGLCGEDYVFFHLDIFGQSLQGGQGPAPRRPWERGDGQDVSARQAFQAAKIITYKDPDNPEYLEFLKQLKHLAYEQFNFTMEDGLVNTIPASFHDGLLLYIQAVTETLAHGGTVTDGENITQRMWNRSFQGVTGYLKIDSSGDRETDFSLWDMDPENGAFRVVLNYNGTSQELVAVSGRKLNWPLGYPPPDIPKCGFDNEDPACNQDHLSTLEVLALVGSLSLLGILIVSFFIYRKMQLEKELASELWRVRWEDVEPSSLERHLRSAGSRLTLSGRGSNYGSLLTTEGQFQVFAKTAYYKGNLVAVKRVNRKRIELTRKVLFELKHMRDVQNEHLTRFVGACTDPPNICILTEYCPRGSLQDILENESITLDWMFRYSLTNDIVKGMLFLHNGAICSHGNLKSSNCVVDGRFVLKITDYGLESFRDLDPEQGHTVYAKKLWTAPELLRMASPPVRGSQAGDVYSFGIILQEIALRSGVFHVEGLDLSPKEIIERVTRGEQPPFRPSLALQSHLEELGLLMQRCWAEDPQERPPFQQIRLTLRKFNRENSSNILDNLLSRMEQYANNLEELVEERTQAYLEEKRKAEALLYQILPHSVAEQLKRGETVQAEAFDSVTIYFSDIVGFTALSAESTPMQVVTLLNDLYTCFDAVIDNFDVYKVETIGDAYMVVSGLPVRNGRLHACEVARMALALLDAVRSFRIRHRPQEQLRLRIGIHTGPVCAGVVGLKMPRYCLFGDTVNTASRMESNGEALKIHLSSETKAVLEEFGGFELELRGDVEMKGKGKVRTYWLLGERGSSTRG
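Compound pre-incubated 30 min at room temperature on GloSensor-loaded HEK293 cells stably carrying hNpr1 and the pGS-40F cGMP biosensor. Stimulation uses hNppA at 0.1 nM final; luminescence is taken at baseline and 20 min post-agonist.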
* = called active by the depositor; i = inactive; ? = inconclusive; . = no result given; ! = a repeat was not active; [ ] = remark or other dose. Unless noted, calls come from the whole dose curve; as a rule, active = well fitted curve in the direction sought with a large enough effect; inconclusive = small, poorly fitted or top-dose-only effect, or another doubt; inactive = no such curve, though single readings can be large; an effect the other way counts as inactive or inconclusive. % is set by controls: 0 for no effect and ±100 for the full control effect; potency is the fitted concentration of half-maximal effect.

SMILES	HEK cytotox	GPT2 inhibitor	Luciferase inh	3T3 cytotox	hNpr1 antagonist
O=C(CC1CCCN(c2cnn(CC3CC3)c(=O)c2)C1)Nc1cccc(F)c1 (centres undefined)	?	1.6%	i	22.4µM*	1.2%
COc1ccc2c(c1)nc1n2[C@@H](CNCc2ccc3c(c2)OCO3)COC1	56.2µM*	-37.8%[88.5 µM]	i	?	?
CCC(=O)N1CCN(c2nc3c(s2)CC(C(=O)Nc2ccc(F)cc2F)CC3)CC1 (centres undefined)	10µM*	i	i	?	?
COc1cccc(-c2nnnn2[C@H]2CO[C@H]3[C@@H]2OC[C@@H]3NC(=O)c2ccc(N(C)C)cc2)c1	?	2.6%	?	?	15.8µM*
CCOCC1(C)COc2ccc(C(=O)Nc3ccc(F)c(Cl)c3)cc2N1 (centres undefined)	39.8µM*	-24.0%[88.5 µM]	?	31.6µM*	?
CC1=C[C@@H](CNC(=O)CCC(=O)O)[C@H](C(C)C)C[C@H]1Cc1nc2ccc(F)cc2[nH]1	5.0%[172 µM]	-9.7%[88.5 µM]	i	-7.6%[138 µM]	9.7%[70.6 µM]
CC1=C[C@@H](CNC(=O)c2ccccn2)[C@H](C(C)C)C[C@H]1CC(=O)N1CCCC1	?	-3.9%[88.5 µM]	i	100µM*	-4.1%[70.6 µM]
CNC(=O)c1cc(C)nc2onc(C3CCN(C(=O)OC)CC3)c12	-9.8%[172 µM]	.	.	-19.6%[138 µM]	.
O=C(N1CCOCC1)N1CCC2(CC1)CC(c1cccc(C(F)(F)F)c1)=NO2	?	.	.	-28.1%	.
NCc1ccc(-c2cccs2)cc1	?	1.0%[88.5 µM]	.	?	.
Cn1nc(C2CCCN(C(=O)Nc3ccc4c(c3)OCCO4)C2)n(C2CCCC2)c1=O (centres undefined)	12.1%	1.4%	31.6µM*	2.0%	-1.8%
CN1CCC(NC(=O)C(C)(C)Oc2nn(CCOc3ccccc3)c3ccccc23)CC1	89.1µM*	2.4%[88.5 µM]	i	39.8µM*	-0.3%[70.6 µM]
CCc1cccc(NC(=O)c2nnn3cc(C)[nH]c(=O)c23)c1	4.6%	i	i	0.8%	5.7%
COc1ccccc1-c1cccc(CN2CCC(NC(=O)NC3CCCC3)CC2)c1	39.8µM*	-4.8%	.	28.2µM*	.
O=C(Nc1ccc(F)cc1)c1nc2sccn2c1-c1ccc(C(F)(F)F)cc1	?	-21.4%	.	?	.
CCCCOc1ccc(-c2nc(C3CC(=O)N(C4CCCCC4)C3)no2)cc1 (centres undefined)	44.7µM*	-14.3%	i	31.6µM*	?
CC(C)CN1C(=O)c2cccn2CC1C(=O)O (centres undefined)	-1.6%	-11.8%	i	0.6%	0.7%
COc1ccc(Cn2c3c(c(=O)n2Cc2ccccc2)CCN(C(=O)c2ccnn2C)C3)cc1	3.2%	3.6%	i	35.5µM*	-1.4%
O=C(Cc1ccccc1)NCCC1CCN(C(=O)Nc2cccc(F)c2)CC1	-7.9%	0.3%	i	-23.1%	-4.3%
O=C(NCC1(COc2cccnc2)C[C@@H](O)[C@@H](O)C1)C1CC1 (some centres undefined)	31.6µM*	-7.4%[88.5 µM]	i	?	?
Cc1noc2c(-c3cccnc3NCCN3CCOCC3)cc(-c3ccccc3)nc12	?	1.3%[88.5 µM]	i	?	0.0%[70.6 µM]
Cn1cccc1C(=O)N1CC(Oc2cccc(-c3nc(-c4ccccc4)no3)c2)C1	44.7µM*	i	?	?	-5.3%
COc1cccc(-c2cc3c(=O)n(CCNC(=O)c4cc(F)ccc4F)ccn3n2)c1	?	-14.3%	7.08µM*	?	?
O=C(C1CCN([S+](=O)([O-])c2cccs2)CC1)N1CCC(N2Cc3ccccc3C2=O)CC1	?	-21.6%	.	?	.
COCCNC(=O)[C@H]1C[C@H](Oc2ccccc2)CN1Cc1cn(C)c2ccccc12	39.8µM*	i	i	-26.5%	8.2%
SMILES	HEK cytotox	GPT2 inhibitor	Luciferase inh	3T3 cytotox	hNpr1 antagonist
CC(=O)Oc1c(-c2ccc(NC(=O)c3ccco3)cc2)c(-c2cccc(C)c2)nn1-c1ccc(F)cc1	?	25.1µM*	?	?	-25.6%
COCCOC1CCOC2(CCN(C(=O)CCc3nc4ccccc4s3)CC2)C1 (centres undefined)	-6.0%	-13.6%	i	-6.9%	-15.1%
CN1CCOc2c(C(=O)NCc3cccnc3)cc(-c3ccc(N4CCOCC4)cc3)cc21	?	-2.4%	i	-28.9%	5.5%
CN(Cc1ccc(-n2cccn2)cc1)CC1CCN(CCc2ccc(F)cc2)CC1	?	-12.0%	i	?	-7.0%
COc1ccccc1C(=O)Nc1cccc(-c2nnc3n2CCCC3)c1	-4.3%	i	?	-24.2%	3.2%
COC(=O)[C@@H]1Cc2c([nH]c3ccccc23)[C@@H]2C[C@@H](NC(C)C)C[C@@H](c3ccc(F)cc3)N12	28.2µM*	-7.6%	i	28.2µM*	1.4%
FC(F)(F)c1ccc(O[C@H]2COCCN(CC3CCCC3)C2)cc1	112µM*	-16.1%[88.5 µM]	i	89.1µM*	-2.5%[70.6 µM]
O=C(/C=C/c1ccc(O)c(O)c1)O[C@H]1[C@H](OC2CCCCC2O)O[C@H](CO)[C@@H](O)[C@@H]1O (some centres undefined)	.	4.47µM*	.	.	.
O=[S+]([O-])(Nc1nncs1)c1ccc2c(c1)OCCN(Cc1cccs1)C2	-29.5%[172 µM]	i	i	25.1µM*	-10.2%[70.6 µM]
Cc1nn(-c2ccccc2)c2c1C(C1CC1)N(CC1CN(C(=O)C3CC3)C1)C2=O (centres undefined)	?	.	.	10µM*	.
CCN(CC)C(=O)/C(C#N)=C/c1cc(O)c(O)c([N+](=O)[O-])c1	.	8.91µM*	.	.	.
Cn1ccc2c(C(=O)NCc3cnccn3)nc(-c3cccc(N4CCOCC4)c3)cc21	-20.9%[172 µM]	1.8%[88.5 µM]	i	?	4.6%[70.6 µM]
CCOc1ccc(CC(=O)NC2CCN(c3cc(-c4cccs4)[nH]n3)C2)cc1 (centres undefined)	44.7µM*	?	i	15.8µM*	0.0%
CCNc1ncc(C(=O)NC(C)c2cnn(-c3ccccc3C)c2C)cn1 (centres undefined)	-18.1%	4.4%	i	-19.7%	-24.4%
CC(=O)NC1(C)CCN(Cc2cccc(-c3ccc(N4CCOCC4)cc3)c2)C1 (centres undefined)	?	-4.0%[88.5 µM]	5.62µM*	-23.7%[138 µM]	3.98µM*
O=C(c1ccc2c(c1)OCO2)N1CCC(n2cc(-c3nc(-c4ccccc4)no3)nn2)C1 (centres undefined)	?	i	?	-42.9%	12.6µM*
NC(=O)Cc1c[nH]c2ncc(-c3cccc(O)c3)cc12	4.4%[230 µM]	2.2%[88.5 µM]	?	?	-2.1%[70.6 µM]
COc1ccc2nc(C[C@@H]3C[C@@H](C(C)C)[C@H](CNC(=O)Nc4ccc(F)cc4)C=C3C)[nH]c2c1	28.2µM*	-9.0%	i	39.8µM*	-29.7%
CCOCCCNC(=O)N1CC(Oc2ccc(-c3nc(-c4ccccc4)no3)cc2)C1	?	3.8%	?	-28.1%	0.562µM*
CN1C(=O)[C@@H]2C[C@@H](CN2C2CCCC2)Oc2ccccc21	?	-2.6%[88.5 µM]	i	?	-2.0%[70.6 µM]
